Targets with a hit are over-represented here; the source holds about 7,900 in all. About 0.6% of all pairs of compound and target were hits.
Key:
Assay in all cases: log2 fold change, soluble protein after heating vs DMSO (PISA); higher = thermal stabilisation; K562 cells, 10 uM, 30 min; active = over 0.2 and 3.5 SD of the protein, either way, in both replicates (recomputed)
[1] = compound: NC(=O)Nc1cc(-c2cccc(F)c2)sc1C(=O)N[C@H]1CCCNC1
In short: (§1)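 Soluble protein was defined as the supernatant after 21,000xg for 90 min. It came from K562 cells at 2×10^6 cells/mL given 10 μM compound for 30 min, heated in aliquots for 3 min across 48°C-58°C, pooled, and extracted in PBS with 0.5% NP-40 at 4°C, and was quantified by TMTpro 16plex LC-MS/MS with equalised channel sums. Thermal stability against control samples, from duplicates, is reported as log2 fold change.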

[2] = compound: NC(=O)c1cnc(N[C@@H]2CCCC[C@@H]2N)nc1Nc1cccc(-n2nccn2)c1
In short: as §1

[3] = compound: NC1(c2ccc(-c3nc4ccn5c(=O)[nH]nc5c4cc3-c3ccccc3)cc2)CCC1
In short: as §1

[4] = compound: NCC(=O)Nc1ccc(-n2nc(C(F)(F)F)cc2-c2ccc3c(ccc4ccccc43)c2)cc1
In short: as §1

entinostat = compound: Nc1ccccc1NC(=O)c1ccc(CNC(=O)OCc2cccnc2)cc1 [entinostat]
In short: as §1

vorinostat = compound: O=C(CCCCCCC(=O)Nc1ccccc1)NO [vorinostat]
In short: as §1

citarinostat = compound: O=C(CCCCCCNC(=O)c1cnc(N(c2ccccc2)c2ccccc2Cl)nc1)NO [citarinostat]
In short: as §1

silmitasertib = compound: O=C(O)c1ccc2c(c1)nc(Nc1cccc(Cl)c1)c1ccncc12 [silmitasertib]
In short: as §1

[5] = compound: c1cc(OCCN2CCCCC2)cc(-c2n[nH]c3ccc(-c4nnc[nH]4)cc23)c1
In short: as §1

entospletinib = compound: c1cn2cc(-c3ccc4cn[nH]c4c3)nc(Nc3ccc(N4CCOCC4)cc3)c2n1 [entospletinib]
In short: as §1

[6] = compound: O=C1NC(=O)C(c2cnc3ccccn23)=C1c1cn2c3c(cc(F)cc13)CN(C(=O)N1CCCCC1)CC2
In short: as §1

Measured: log2 fold change

BRD3 (UniProt Q15059)
active: vorinostat -0.663 | citarinostat -0.567
inactive: [1] 0.008 | [2] -0.026 | [3] 0.017 | [4] 0.119 | entinostat -0.123 | silmitasertib 0.061 | [5] -0.002 | entospletinib 0.033

ATAD1 (UniProt Q8NBU5)
inactive: [1] -0.036 | [2] -0.056 | [3] -0.015 | [4] -0.009 | entinostat 0.038 | vorinostat 0.012 | citarinostat 0.032 | silmitasertib 0.012 | [6] 0.197 | [5] -0.053 | entospletinib 0.022

ALDH6A1 (UniProt Q02252)
inactive: [1] -0.02 | [2] 0.034 | [3] -0.045 | [4] -0.116 | entinostat -0.052 | vorinostat 0.021 | citarinostat 0.062 | silmitasertib 0.048 | [6] -0.072 | [5] -0.043 | entospletinib -0.028

AGPAT5 (UniProt Q9NUQ2)
Chain of UniProt Q9NUQ2 (Q9NUQ2 whole entry, looked up): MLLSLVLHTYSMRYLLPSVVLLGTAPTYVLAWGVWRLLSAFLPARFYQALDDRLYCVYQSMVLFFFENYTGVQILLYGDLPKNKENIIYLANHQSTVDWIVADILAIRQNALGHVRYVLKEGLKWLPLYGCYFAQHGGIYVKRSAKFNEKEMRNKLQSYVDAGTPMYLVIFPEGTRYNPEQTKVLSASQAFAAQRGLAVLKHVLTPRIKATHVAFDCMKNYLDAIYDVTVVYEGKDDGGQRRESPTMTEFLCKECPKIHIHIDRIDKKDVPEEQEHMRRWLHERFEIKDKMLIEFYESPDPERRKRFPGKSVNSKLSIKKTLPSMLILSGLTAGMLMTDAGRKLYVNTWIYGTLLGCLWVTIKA
inactive: [1] -0.044 | [2] 0.016 | [3] -0.029 | [4] -0.047 | entinostat -0.027 | vorinostat -0.002 | citarinostat 0.045 | silmitasertib -0.001 | [6] -0.076 | [5] -0.027 | entospletinib 0.114

BDH2 (UniProt Q9BUT1)
Chain of UniProt Q9BUT1 (Q9BUT1 whole entry, looked up): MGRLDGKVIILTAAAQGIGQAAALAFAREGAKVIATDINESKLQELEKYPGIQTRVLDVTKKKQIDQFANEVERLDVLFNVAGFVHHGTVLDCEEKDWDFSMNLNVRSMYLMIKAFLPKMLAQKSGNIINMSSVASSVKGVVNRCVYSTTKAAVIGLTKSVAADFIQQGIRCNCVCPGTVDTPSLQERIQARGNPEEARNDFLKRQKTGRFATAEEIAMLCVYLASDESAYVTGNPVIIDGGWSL
inactive: [1] -0.091 | [2] -0.086 | [3] -0.042 | [4] 0.009 | entinostat 0.025 | vorinostat -0.03 | silmitasertib 0.076

ANXA5 (UniProt P08758)
inactive: [1] -0.021 | [2] -0.044 | [3] -0.139 | [4] -0.031 | entinostat 0.055 | vorinostat 0.027 | citarinostat 0.115 | silmitasertib 0 | [6] -0.045 | [5] -0.008 | entospletinib 0.016

ACOX3 (UniProt O15254)
inactive: [1] -0.084 | [2] 0.004 | [3] -0.09 | [4] 0.16 | entinostat 0.071 | citarinostat 0.287 | silmitasertib -0.302 | [6] -0.022 | [5] -0.016 | entospletinib 0.056

BTAF1 (UniProt O14981)
Chain of UniProt O14981 (O14981 whole entry, looked up): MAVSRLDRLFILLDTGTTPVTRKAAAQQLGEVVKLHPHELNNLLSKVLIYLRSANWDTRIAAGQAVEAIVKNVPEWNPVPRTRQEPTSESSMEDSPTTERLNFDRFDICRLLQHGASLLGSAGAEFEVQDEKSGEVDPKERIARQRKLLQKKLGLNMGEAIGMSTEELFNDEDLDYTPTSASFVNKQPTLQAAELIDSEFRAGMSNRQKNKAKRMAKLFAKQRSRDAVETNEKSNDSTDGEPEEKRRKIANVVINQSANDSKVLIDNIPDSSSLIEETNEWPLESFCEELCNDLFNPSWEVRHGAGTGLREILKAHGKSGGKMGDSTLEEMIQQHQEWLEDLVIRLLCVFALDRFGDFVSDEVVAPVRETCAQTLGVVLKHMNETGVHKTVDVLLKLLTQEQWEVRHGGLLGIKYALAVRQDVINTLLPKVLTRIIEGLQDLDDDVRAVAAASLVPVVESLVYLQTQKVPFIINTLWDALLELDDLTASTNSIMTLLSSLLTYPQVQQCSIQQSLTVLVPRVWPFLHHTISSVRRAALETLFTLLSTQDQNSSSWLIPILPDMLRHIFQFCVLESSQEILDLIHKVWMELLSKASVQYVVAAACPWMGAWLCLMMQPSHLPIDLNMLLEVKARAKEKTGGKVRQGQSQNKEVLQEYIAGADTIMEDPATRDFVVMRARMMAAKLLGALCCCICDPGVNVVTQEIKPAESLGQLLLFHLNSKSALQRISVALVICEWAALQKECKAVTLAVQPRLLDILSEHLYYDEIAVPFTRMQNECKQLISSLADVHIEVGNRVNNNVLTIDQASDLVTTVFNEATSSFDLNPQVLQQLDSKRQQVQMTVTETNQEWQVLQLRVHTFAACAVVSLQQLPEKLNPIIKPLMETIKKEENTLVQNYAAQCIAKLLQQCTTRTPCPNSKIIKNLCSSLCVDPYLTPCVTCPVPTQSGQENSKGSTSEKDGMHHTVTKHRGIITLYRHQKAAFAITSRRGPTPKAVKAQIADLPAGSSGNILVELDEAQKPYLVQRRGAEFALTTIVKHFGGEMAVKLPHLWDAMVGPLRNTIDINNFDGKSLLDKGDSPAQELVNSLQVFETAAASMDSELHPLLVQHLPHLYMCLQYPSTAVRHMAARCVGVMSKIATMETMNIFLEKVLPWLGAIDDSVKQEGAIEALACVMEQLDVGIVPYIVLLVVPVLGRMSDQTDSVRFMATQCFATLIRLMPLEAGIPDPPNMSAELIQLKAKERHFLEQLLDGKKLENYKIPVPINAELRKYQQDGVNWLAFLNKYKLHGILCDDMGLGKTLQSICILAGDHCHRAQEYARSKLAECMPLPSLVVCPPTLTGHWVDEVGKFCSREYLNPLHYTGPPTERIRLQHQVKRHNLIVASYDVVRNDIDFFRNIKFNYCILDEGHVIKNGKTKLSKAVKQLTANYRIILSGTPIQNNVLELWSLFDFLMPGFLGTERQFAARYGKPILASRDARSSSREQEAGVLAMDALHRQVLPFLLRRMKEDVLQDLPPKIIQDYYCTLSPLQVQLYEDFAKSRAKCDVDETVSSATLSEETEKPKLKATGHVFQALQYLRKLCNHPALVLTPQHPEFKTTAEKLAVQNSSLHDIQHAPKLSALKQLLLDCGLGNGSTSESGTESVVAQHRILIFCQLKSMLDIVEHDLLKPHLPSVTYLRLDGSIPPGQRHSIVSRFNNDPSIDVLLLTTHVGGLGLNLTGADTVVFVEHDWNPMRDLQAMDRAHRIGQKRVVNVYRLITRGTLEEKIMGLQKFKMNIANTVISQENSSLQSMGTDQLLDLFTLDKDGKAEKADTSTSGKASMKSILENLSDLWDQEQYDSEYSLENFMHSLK
inactive: [1] -0.024 | [2] -0.012 | [3] -0.152 | [4] -0.104 | entinostat 0.012 | vorinostat 0.037 | citarinostat 0.038 | silmitasertib 0.036 | [6] -0.062 | [5] 0.079 | entospletinib -0.005

APOBEC3G (UniProt Q9HC16)
Chain of UniProt Q9HC16 (Q9HC16 whole entry, looked up): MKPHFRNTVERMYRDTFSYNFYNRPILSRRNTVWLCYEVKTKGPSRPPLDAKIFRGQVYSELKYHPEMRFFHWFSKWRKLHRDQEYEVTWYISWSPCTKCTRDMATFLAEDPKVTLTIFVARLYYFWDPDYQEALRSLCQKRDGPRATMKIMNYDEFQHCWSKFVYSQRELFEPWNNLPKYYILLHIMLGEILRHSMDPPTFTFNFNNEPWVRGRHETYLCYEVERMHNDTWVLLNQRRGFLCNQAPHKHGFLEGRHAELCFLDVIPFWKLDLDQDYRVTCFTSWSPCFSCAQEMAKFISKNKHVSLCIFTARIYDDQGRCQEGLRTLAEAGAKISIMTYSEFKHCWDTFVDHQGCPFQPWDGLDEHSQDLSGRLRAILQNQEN
inactive: [1] 0.046 | [2] 0.149 | [3] 0.061 | [4] -0.027 | entinostat 0.026 | citarinostat 0.125 | silmitasertib 0.116 | [6] 0.202 | [5] -0.013 | entospletinib 0.126

AP2A2 isoform 2 (UniProt O94973)
inactive: [1] -0.155 | [2] 0.052 | [3] -0.003 | [4] -0.013 | entinostat 0.002 | vorinostat 0.034 | citarinostat -0.023 | silmitasertib -0.016 | [6] -0.113 | [5] -0.156 | entospletinib 0.059

ADD1 isoform 3 (UniProt P35611)
inactive: [1] 0.03 | [2] -0.016 | [3] 0.034 | [4] -0.02 | entinostat -0.071 | vorinostat 0.01 | citarinostat 0.034 | silmitasertib -0.01 | [6] -0.06 | [5] 0.01 | entospletinib 0.007

APH1A (UniProt Q96BI3)
active: [4] 0.303
inactive: [1] -0.048 | [2] -0.201 | [3] -0.075 | entinostat 0.014 | vorinostat -0.024 | citarinostat 0.055 | silmitasertib 0.006 | [5] 0.085 | entospletinib -0.084

ABCB6 (UniProt Q9NP58)
Chain of UniProt Q9NP58 (Q9NP58 whole entry, looked up): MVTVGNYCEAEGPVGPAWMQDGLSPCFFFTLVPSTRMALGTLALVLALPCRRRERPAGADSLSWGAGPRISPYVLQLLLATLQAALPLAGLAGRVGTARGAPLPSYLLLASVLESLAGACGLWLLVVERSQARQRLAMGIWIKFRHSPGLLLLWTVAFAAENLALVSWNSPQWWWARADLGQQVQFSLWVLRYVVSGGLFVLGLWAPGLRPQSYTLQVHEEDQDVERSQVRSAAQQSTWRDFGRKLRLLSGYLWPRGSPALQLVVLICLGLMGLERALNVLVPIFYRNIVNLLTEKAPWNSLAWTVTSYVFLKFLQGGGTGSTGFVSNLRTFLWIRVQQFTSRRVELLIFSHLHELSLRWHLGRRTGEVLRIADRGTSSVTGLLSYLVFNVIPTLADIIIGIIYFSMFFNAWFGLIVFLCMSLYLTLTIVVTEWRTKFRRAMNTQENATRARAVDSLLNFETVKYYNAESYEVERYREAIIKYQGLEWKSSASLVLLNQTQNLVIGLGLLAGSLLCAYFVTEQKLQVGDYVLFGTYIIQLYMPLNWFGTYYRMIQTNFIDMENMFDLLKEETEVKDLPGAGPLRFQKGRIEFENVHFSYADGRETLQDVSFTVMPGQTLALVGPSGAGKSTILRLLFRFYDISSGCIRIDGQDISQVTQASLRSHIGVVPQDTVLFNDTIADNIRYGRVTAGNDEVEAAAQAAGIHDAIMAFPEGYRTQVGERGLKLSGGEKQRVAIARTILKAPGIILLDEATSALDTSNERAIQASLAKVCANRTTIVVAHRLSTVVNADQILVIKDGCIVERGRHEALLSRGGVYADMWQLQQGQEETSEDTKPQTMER
inactive: [1] 0.005 | [2] -0.111 | [4] -0.015 | entinostat -0.011 | vorinostat 0.044 | citarinostat 0.063 | silmitasertib 0.018 | [6] -0.047 | [5] -0.021 | entospletinib 0.026
active: [3] -0.456

ARHGAP4 isoform 2 (UniProt P98171)
Chain of UniProt P98171 (P98171 whole entry, looked up): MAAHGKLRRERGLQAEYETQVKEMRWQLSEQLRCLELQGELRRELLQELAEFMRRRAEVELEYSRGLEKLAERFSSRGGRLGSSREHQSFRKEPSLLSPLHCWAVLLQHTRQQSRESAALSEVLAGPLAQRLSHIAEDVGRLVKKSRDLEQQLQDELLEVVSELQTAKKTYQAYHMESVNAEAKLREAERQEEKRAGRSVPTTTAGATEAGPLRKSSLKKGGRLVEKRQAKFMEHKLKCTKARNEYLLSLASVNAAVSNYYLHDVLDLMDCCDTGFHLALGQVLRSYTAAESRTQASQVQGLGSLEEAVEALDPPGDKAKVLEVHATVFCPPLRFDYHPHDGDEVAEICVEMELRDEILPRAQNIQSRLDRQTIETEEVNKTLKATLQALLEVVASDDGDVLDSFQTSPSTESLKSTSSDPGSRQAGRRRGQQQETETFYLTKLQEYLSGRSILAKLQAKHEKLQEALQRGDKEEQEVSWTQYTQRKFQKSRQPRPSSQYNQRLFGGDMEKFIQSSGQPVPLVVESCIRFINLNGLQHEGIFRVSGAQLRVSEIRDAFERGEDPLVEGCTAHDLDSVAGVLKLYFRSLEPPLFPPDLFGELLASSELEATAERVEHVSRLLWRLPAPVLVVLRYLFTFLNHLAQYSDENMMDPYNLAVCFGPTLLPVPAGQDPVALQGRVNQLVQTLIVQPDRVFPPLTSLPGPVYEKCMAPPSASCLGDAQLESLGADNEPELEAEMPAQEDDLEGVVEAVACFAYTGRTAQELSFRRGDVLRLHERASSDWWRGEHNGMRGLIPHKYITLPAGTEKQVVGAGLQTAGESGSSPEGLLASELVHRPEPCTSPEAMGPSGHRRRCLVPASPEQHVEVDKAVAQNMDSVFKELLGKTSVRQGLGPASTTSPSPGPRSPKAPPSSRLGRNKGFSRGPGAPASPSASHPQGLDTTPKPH
inactive: [1] 0.197 | [2] -0.079 | [3] 0.021 | [4] -0.036 | entinostat 0.081 | citarinostat 0.047 | silmitasertib -0.043 | [5] -0.097 | entospletinib 0.003

ADAMTS5 (UniProt Q9UNA0)
inactive: [1] 0.026 | [2] -0.065 | [3] 0.074 | [4] -0.071 | entinostat -0.08 | vorinostat 0.056 | citarinostat 0.074 | silmitasertib -0.064 | [5] 0.051 | entospletinib -0.145

AMFR (UniProt Q9UKV5)
inactive: [1] -0.024 | [2] -0.128 | [3] -0.115 | [4] -0.075 | entinostat 0.051 | vorinostat 0.055 | citarinostat 0.012 | silmitasertib 0.07 | [6] -0.032 | [5] 0.021 | entospletinib -0.059

AFDN isoform 5 (UniProt P55196)
inactive: [1] -0.154 | [2] -0.009 | [3] -0.099 | [4] -0.025 | entinostat 0.008 | vorinostat 0.019 | citarinostat 0.079 | silmitasertib -0.012 | [6] -0.052 | [5] -0.068 | entospletinib -0.041

AARSD1 isoform 3 (UniProt Q9BTE6)
Chain of UniProt Q9BTE6 (Q9BTE6 whole entry, looked up): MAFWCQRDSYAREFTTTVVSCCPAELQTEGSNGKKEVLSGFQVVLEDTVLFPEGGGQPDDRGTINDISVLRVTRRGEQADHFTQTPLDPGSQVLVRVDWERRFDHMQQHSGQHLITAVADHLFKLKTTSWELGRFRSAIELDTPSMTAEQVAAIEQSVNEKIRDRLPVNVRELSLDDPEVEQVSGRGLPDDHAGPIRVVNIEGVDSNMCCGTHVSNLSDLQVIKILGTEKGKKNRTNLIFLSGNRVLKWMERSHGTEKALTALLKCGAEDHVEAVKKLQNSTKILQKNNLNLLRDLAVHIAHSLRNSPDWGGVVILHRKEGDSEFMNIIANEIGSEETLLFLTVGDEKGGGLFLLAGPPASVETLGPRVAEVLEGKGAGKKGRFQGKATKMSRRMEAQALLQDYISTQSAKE
active: [3] -0.214
inactive: [1] -0.051 | [2] -0.008 | [4] -0.04 | entinostat 0.054 | vorinostat -0.113 | citarinostat 0.033 | silmitasertib 0.046 | [6] 0.008 | [5] 0.011 | entospletinib -0.066

AP2M1 (UniProt C9JTK4)
inactive: [1] -0.07 | [2] -0.149 | [3] -0.111 | [4] -0.261 | entinostat 0.043 | citarinostat -0.132 | silmitasertib 0.116 | [6] -0.267 | [5] 0.024 | entospletinib 0.047

AFG1L (UniProt Q8WV93)
inactive: [1] -0.021 | [2] 0.008 | [3] 0.019 | [4] -0.178 | entinostat 0.095 | citarinostat -0.004 | silmitasertib 0.009 | [6] -0.009 | [5] -0.057 | entospletinib -0.029

AP2B1 isoform 2 (UniProt P63010)
active: [1] -0.225
inactive: [2] 0.01 | [3] 0.037 | [4] 0.002 | entinostat 0 | vorinostat 0.01 | citarinostat 0.019 | silmitasertib 0.02 | [6] -0.202 | [5] -0.182 | entospletinib 0.032

AP4S1 (UniProt Q9Y587)
inactive: [1] -0.014 | [2] 0.039 | [3] -0.11 | [4] 0.019 | entinostat 0.062 | citarinostat 0.054 | silmitasertib -0.005 | [6] -0.092 | [5] 0.015 | entospletinib 0.039

ARL2BP (UniProt Q9Y2Y0)
inactive: [1] -0.056 | [2] -0.108 | [3] -0.129 | [4] -0.088 | entinostat -0.057 | vorinostat 0.132 | citarinostat 0.006 | silmitasertib -0.02 | [6] 0.108 | [5] 0.046 | entospletinib -0.06

ACIN1 (UniProt Q9UKV3)
inactive: [1] -0.013 | [2] -0.038 | [3] 0.003 | [4] -0.062 | entinostat -0.024 | vorinostat 0.035 | citarinostat 0.035 | silmitasertib -0.124 | [6] 0.013 | [5] -0.084 | entospletinib -0.008

APOH (UniProt P02749)
inactive: [1] -0.094 | [2] -0.109 | [3] -0.414 | [4] 0.065 | entinostat 0.06 | vorinostat 0.354 | citarinostat -0.149 | silmitasertib 0.565 | [5] 0.006 | entospletinib 0.206

ATP6V1C1 (UniProt P21283)
inactive: [1] -0.015 | [2] -0.135 | [3] -0.173 | [4] -0.09 | entinostat 0.062 | vorinostat 0.039 | citarinostat 0.008 | silmitasertib 0.03 | [6] 0.025 | [5] -0.103 | entospletinib -0.02

BCCIP isoform 2 (UniProt Q9P287)
inactive: [1] 0 | [2] -0.001 | [3] -0.096 | [4] -0.011 | entinostat 0.027 | vorinostat 0.033 | citarinostat 0.021 | silmitasertib 0.096 | [6] -0.029 | [5] -0.031 | entospletinib 0.008

BRK1 isoform 2 (UniProt Q8WUW1)
inactive: [1] -0.071 | [2] 0.033 | [3] -0.019 | [4] 0.065 | entinostat 0.079 | vorinostat -0.06 | citarinostat 0.031 | silmitasertib -0.063 | [6] -0.16 | [5] -0.078 | entospletinib 0.047

From the supplement of paper PMC10849652
